Sampled rows, rich in hits. Any-hit rate of the full collection: about 2.4%.
D2 ag-1 – HTS Assay for Allosteric Agonists of the Human D2 Dopamine Receptor: Primary Screen for Agonists; activation, % at 2 µM; 340,000 compounds, 0.53% hits; D(2) dopamine receptor (Homo sapiens), P14416; AID 485358, 2010; HEK293 T-REx D2 cells, calcium flux agonist mode;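 active = activation over 3 SD above normal in the single-dose calcium agonist read, cut at about 30% in these data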; also: 0% is about no effect
Target sequence (P14416 whole entry, looked up): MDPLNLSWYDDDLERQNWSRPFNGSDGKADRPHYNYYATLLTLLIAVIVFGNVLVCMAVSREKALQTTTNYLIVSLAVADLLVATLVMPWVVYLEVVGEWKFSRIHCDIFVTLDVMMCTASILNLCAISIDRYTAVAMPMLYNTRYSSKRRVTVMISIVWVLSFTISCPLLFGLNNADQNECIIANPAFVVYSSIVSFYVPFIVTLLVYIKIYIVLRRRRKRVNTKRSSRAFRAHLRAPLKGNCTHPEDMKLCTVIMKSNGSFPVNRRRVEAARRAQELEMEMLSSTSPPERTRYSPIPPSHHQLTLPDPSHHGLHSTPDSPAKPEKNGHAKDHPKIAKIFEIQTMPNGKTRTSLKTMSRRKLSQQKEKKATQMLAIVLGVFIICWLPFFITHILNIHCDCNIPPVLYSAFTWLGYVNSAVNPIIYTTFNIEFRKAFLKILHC
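HEK293 Trex D2 cells, tetracycline-induced, o/n 30 C 5% CO2; no-wash Ca dye, RT 30–90 min; 10-cycle baseline, 23 nl cpd added, kinetic Ca read 180 s; agonist hits = positive Ca response.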
D2 PAM-1 – Beta-Arrestin HTS for Positive Allosteric Modulators of the Human D2 Dopamine Receptor: Potentiators | DiscoveRx D2 beta-arrestin cells, luminescence, 90 min; 100% = 57 uM dopamine signal | potentiation, % (no concentration beside the values) | 360,000 compounds, 0.23% hits | AID 624464, 2012; in the data active = potentiation above about 50%
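PathHunter D2 cells, attached overnight at 37 deg C, received compound in DMSO plus dopamine at EC20 (50 nM final) for 90 min at 37 deg C. Beta-arrestin recruitment was read as luminescence after 1 h with detection reagent at ambient temperature.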
D2 PAM-2 – HTS Assay for Positive Allosteric Modulators of the Human D2 Dopamine Receptor: Primary Screen for Potentiators; HEK293 T-REx D2, calcium flux, EC20 dopamine potentiation; potentiation, % at 10 µM; 340,000 compounds, 0.34% hits; AID 485347, 2010;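 active = potentiation over 3 SD above the plate norm, cut at about 30% in these data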; also: 0% is about no effect
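Tetracycline-induced Hek293 Trex D2 cells, force-coupled to calcium, loaded with no-wash calcium dye. Compound added with 180 s kinetic read for agonism, then EC20 dopamine and a further 180 s read for potentiation.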
D2 antagonist – HTS Assay for Allosteric Antagonists of the Human D2 Dopamine Receptor: Primary Screen for Antagonists; 340,000 compounds, 2% hits; D(2) dopamine receptor (Homo sapiens), P14416; inhibition, % at 10 µM; HEK293 TREx D2 cells, calcium flux, dopamine EC80; in the data active = inhibition above about 30%; inactive = below that, where a call was filed; also: 0% is about no effect
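HEK293 T-REx D2 cells, tet-induced, calcium dye no-wash. Cpd pintool add, 180 s kinetic, then EC80 DA, 180 s kinetic. Ca flux read.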
D2 ag-2 – Beta-Arrestin HTS for Positive Allosteric Modulators of the Human D2 Dopamine Receptor: Agonists. DiscoveRx PathHunter D2 beta-arrestin, luminescence, 90 min; 100% = 57 uM dopamine signal. activation, % (concentration not given with the values). 360,000 compounds, 0.084% hits. AID 624465, 2012; in the data active = activation above about 40%
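DiscoveRx PathHunter D2 beta-arrestin cells (2,100/well) attached overnight, then compound-stimulated 90 min at 37 C in HBSS/10 mM HEPES/0.1% Tween-20 buffer; beta-galactosidase complementation read by luminescence after 1 h at ambient temperature. Dopamine 57 uM final (EC100) as control.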
Active calls of the source: *; ? = inconclusive; / = no result given; ! = not confirmed by another sample.

SMILES | D2 ag-1 | D2 PAM-1 | D2 PAM-2 | D2 antagonist | D2 ag-2
COc1ccc(OC)c(N2CC(O)(c3cccs3)[N+]3=C2SCCC3)c1 (stereo unspecified) | 4 | -48 | -25 | 40* | -4
CN(C(=O)COC(=O)C1CCN(S(=O)(=O)c2ccc3c(c2)OCCO3)CC1)c1ccccc1 | 1 | -6 | 7 | 6 | -1
Cc1cc(C)cc(C(=O)NCCc2sc(-c3ccc(F)cc3)nc2C)c1 | 1 | / | / | / | /
CCCc1cc(=O)[nH]c(SCC(=O)Nc2oc(C)c3c(C)n[nH]c(=O)c23)n1 | 0 | -1 | 7 | -7 | -9
O=S(=O)(c1ccc(Cl)cc1)c1nnn2c1nc(NCc1ccc3c(c1)OCO3)c1sccc12 | 0 | / | 2 | / | /
CCCCSCCCNC(=O)CN1C(=O)COc2ccc(S(=O)(=O)N3CCCC3)cc21 | 0 | / | -1 | / | /
COc1ccc(OCc2nnc(SCC(=O)Nc3ccc(C)cc3)o2)cc1 | 0 | 2 | 7 | -11 | -1
CC(c1ccccc1)n1cc(C(=O)NCC2CCCO2)nn1 (stereo unspecified) | 0 | -4 | -12 | 40* | -4
Cc1cc(-c2ccc(C)c(S(=O)(=O)NCCCN3CCCCCC3)c2)on1 | -2 | -38 | -11 | 34* | -5
CC(=O)c1ccc(OCC(=O)NC(=O)NC2CCCC2)cc1 | / | -3 | / | / | -1
COc1cc(NC(=O)c2ccccc2-n2cnnn2)cc(OC)c1 | 0 | -2 | -7 | -7 | -2
Cc1ccc(-c2nc3cnccn3c2Nc2ccc3c(c2)OCO3)o1 | 1 | 9 | -5 | 36* | 5
O=C(O)c1nn(CCOc2ccccc2F)c(=O)c2ccccc12 | 1 | -4 | 33* | -11 | -8
O=C(COc1ccccc1)NCC(c1ccco1)N1CCN(c2ccccc2F)CC1 (stereo unspecified) | 34* | -5 | -5 | 0 | ?
O=C(O)CCSc1nc(C(F)(F)F)cc(=O)n1-c1ccccc1 | 0 | -9 | 7 | 33* | -2
O=C(c1ccc(CSc2nc3ccncc3n2Cc2ccccc2F)cc1)N1CCCCCC1 | 0 | / | 7 | / | /
Cn1c(=O)cc(OCC(=O)NCCCN2CCN(c3cccc(Cl)c3)CC2)c2ccccc21 | 69* | -11 | -24 | 77* | 8
CC(C)c1ccc(NC(=O)CN2CCN(c3ccccn3)CC2)cc1 | 15 | -9 | -11 | 0 | 14
Cc1ccc(S(=O)(=O)c2nc(-c3ccco3)oc2SC(C)c2ccccc2)cc1 (stereo unspecified) | 2 | / | -15 | / | /
CCN(C(=O)CSc1nc2ccccc2n1CC(=O)NCc1ccc(OC)cc1)c1ccccc1 | / | / | -1 | / | /
COc1ccc(OC)c(C(=O)CSc2ncc3c(n2)-c2ccccc2N(Cc2ccccc2C)S3(=O)=O)c1 | 0 | / | -5 | / | /
CCOc1ccc(NC(=O)CSc2nc(-c3cccc(Cl)c3)nc3c2Cc2c(CO)cnc(C)c2O3)cc1 | 1 | / | -6 | / | /
CSc1ccc(CN2CCCC(CO)(Cc3ccccc3)C2)cc1 (stereo unspecified) | 0 | -12 | -27 | 51* | -2
COc1ccc(C(=O)NC2CC3CCCC(C2)N3Cc2ccccc2)c(OC)c1 (stereo unspecified) | 1 | -1 | -23 | 86* | 0
CN(C(=O)CSc1nc2ccc(NC(=O)c3ccc(F)cc3)cc2s1)c1ccccc1 | 0 | / | -20 | / | /
SMILES | D2 ag-1 | D2 PAM-1 | D2 PAM-2 | D2 antagonist | D2 ag-2
COCCn1c(SCC(=O)c2ccc(F)cc2)nnc1C(C)C | -1 | -17 | 11 | 13 | -3
CCN1CCc2c(sc(NC(=O)CSc3ccccc3)c2-c2nc3ccccc3s2)C1 | / | / | -23 | / | /
COC1=CC(=Cc2c(N)n3nc(CC(=O)N4CCCCC4)sc3nc2=O)C=C(OC)C1=O | 70* | 2 | 7 | -2 | -3
CC(=O)Nc1ccc(OCC(O)CN2CCN(c3ccc(C)c(Cl)c3)CC2)cc1 (stereo unspecified) | 0 | -16 | 10 | 21 | 2
CC1=CC2=NC(=O)CC(C)(C(=O)N(CC(=O)NC3CCCC3)c3cc(C)cc(C)c3)N2C=C1 (stereo unspecified) | 0 | -7 | 10 | 60* | 1
NC(=S)NNC(=O)C12CC3CC(CC(C3)C1)C2 | 62* | -3 | -13 | 44* | -1
COc1cccc(NC(=O)CSc2nc3ccc(NC(=O)c4cccs4)cc3s2)c1 | -1 | / | -3 | / | /
FC(F)(F)c1nc(-c2ccncc2)ncc1-c1nnnn1-c1ccccc1 | 0 | -7 | 26 | 58* | 0
O=C(O)CCn1ccc2cc(S(=O)(=O)N3CCCCC3)ccc21 | -1 | / | 13 | / | /
O=C(CSc1nnc(-c2cccc(F)c2)o1)N1CCCC1 | 0 | -4 | 0 | 32* | -4
CCOc1ccc2c(c1)c(C(C)=O)c(C)n2-c1ccccc1 | 40* | -4 | -11 | 2 | -4
CCOCCCNC(=O)c1cc(C)nn1-c1ccccc1 | 1 | -5 | 6 | 36* | -6
CC(=O)c1c(C)nn(CC(=O)NC2CCCN(Cc3ccc(CC(C)C)cc3)C2)c1C (stereo unspecified) | -1 | -14 | 5 | 7 | -1
CCN(CCCNC(=O)c1ccc(Sc2ccc(Cl)cc2)c(NC(C)=O)c1)c1cccc(C)c1 | 0 | / | -1 | / | /
CC(C)CNC(=O)CN(c1ccccc1)S(=O)(=O)c1ccccc1[N+](=O)[O-] | 0 | 6 | 23 | -6 | -7
COc1ccc(Cl)cc1NC(=O)CN(C)C(=O)CCC(=O)c1cc(C)sc1C | 0 | -13 | -21 | 62* | -6
CCOc1cc(N2CCOCC2)c(OCC)cc1NC(=O)CSc1cccc[n+]1[O-] | / | 57* | / | / | 2
O=C1/C(=C/c2ccncc2)SC(=S)N1Nc1ccccc1 | 1 | -9 | 1 | -2 | -4
CCCCCC(=O)NC(=S)Nc1ccc2oc(=O)ccc2c1 | 0 | -5 | -9 | -4 | -5
O=[N+]([O-])c1ccccc1OCC(O)CN1CCN(CC(O)COc2ccccc2[N+](=O)[O-])CC1 (stereo unspecified) | 1 | -65 | -22 | 92* | -2
Cc1c(O)c(CN2CCCCC2)cc2c1oc(=O)c1ccccc12 | -1 | -52 | -13 | 66* | -2
Cc1cc(OCc2cc(C(=O)N3CCN(C)C(=O)[C@@H]3C)no2)cc(C)c1Cl | 1 | -14 | 30* | 3 | 0
Cc1ccn2c(Nc3ccc4c(c3)OCO4)c(-c3ccc(C)o3)nc2c1 | 0 | / | -5 | / | /
NC(=O)c1c(NC(=O)C2COc3ccccc3O2)sc2c1CCN(Cc1ccccc1)C2 (stereo unspecified) | 42* | -23 | -3 | -2 | -15
C1CNCCNCCCNCCNC1 | -1 | / | -1 | 46* | /
COc1ccc(C(=O)NCCn2cc(SCc3c(F)cccc3Cl)c3ccccc32)cc1 | / | / | 5 | / | /
